Laboratory results reported in PubChem BioAssay.
Activity calls are given as the source filed them.

Tests used:
[1] = tested on: PRMT1 (protein arginine N-methyltransferase 1); test: PRMT1 binders on small-molecule microarrays, primary screen, biochemical, small-molecule microarray, 635 nm fluorescence (AID 1088); conditions: small-molecule microarray binding, higher = more signal;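 also: binding of Prmt1 protein to compounds spotted on small-molecule microarray slides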
[2] = yeast growth modulation, basal conditions, primary screen, YJM789 clinical isolate, OD600, 24 h (AID 1089);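 also: growth of clinical yeast isolate S. cerevisiae YJM 789 seeded 1000 cells per well; test concentration not given here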; conditions: S. cerevisiae YJM789 growth, higher = more signal, called active from +8 up or from −8 down
[3] = fission yeast growth modulation, primary screen, strain 972, OD600, 24 h, no modulator (AID 1090);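 also: basal condition with compound alone and no growth modifier present; test concentration not given here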; conditions: S. pombe 972 growth, higher = more signal, called active from +8 up or from −8 down
[4] = S. cerevisiae growth modulation with rapamycin, primary screen, strain BY4716, OD600, 96 h (AID 1091); conditions: higher = more signal, called active from +8 up or from −8 down; also: test concentration not given here
[5] = target: Torsin-1A-interacting protein 2 (Homo sapiens) (UniProt Q8NFQ8); test: LULL1 binders on small-molecule microarray, primary screen, cell lysate, human LULL1 lysate, 635/667 nm fluorescence (AID 1092); conditions: hLULL1 lysate binding, 635 nm fluorescence, higher = more signal;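 also: probe is lysate of COS7 cells overexpressing human LULL1; score merges per-feature 667 nm fluorescence with signal-to-noise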
[6] = E. coli growth modulation, two-sided OD650, primary screen, E. coli filamentation project, strain DRC41, 24 h (AID 1093); conditions: OD650, 24 h, higher = more signal, called active from +8 up or from −8 down;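 also: MC1000 strain lacking acrAB efflux and sulA so SOS filamentation is blocked; test concentration not given here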
[7] = small-molecule microarray binders of probe aLefty2, primary screen, biochemical, biotinylated probe, 635/667 nm fluorescence (AID 1094); conditions: higher = more signal;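 also: score merges spot fluorescence near 667 nm with spot signal-to-noise ratio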
[8] = tested on: Noggin (protein binding on small-molecule microarray); test: Noggin binders on small-molecule microarray, primary screen, biochemical, 635/667 nm fluorescence (AID 1095); conditions: 635 nm fluorescence, higher = more signal;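 also: score merges 667 nm feature fluorescence with signal to noise over triplicate slides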
[9] = target: Neurogenic locus notch homolog protein 3 (Homo sapiens) (UniProt Q9UM47); test: NOTCH3 binders on small-molecule microarray, primary screen, biochemical, 635/667 nm fluorescence (AID 1096); conditions: NOTCH3 binding, 635 nm fluorescence, higher = more signal
[10] = small-molecule microarray binders of probe aEGFR, primary screen, biochemical, biotinylated probe, 635/667 nm fluorescence (AID 1097); conditions: higher = more signal;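 also: probe is a biotinylated anti-EGFR antibody binding compounds printed on slides; score combines fluorescence near 667 nm and signal to noise of each spot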
[11] = tested on: Plasmodium falciparum Sir2 (PF13_0152, Sir2A); test: pfSir2 binders on small-molecule microarrays, primary screen, biochemical, small-molecule microarray, 635 nm fluorescence (AID 1098); conditions: small-molecule microarray binding, fluorescence 635 nm; higher = more signal;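 also: score merges spot fluorescence intensity with its signal-to-noise ratio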
[12] = small-molecule microarray binders of probe aDKK1, primary screen, biochemical, biotinylated probe, 635/667 nm fluorescence (AID 1099); conditions: higher = more signal;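 also: score merges 667nm spot fluorescence with signal to noise across triplicate slides; reference of the scale not given here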
[13] = small-molecule microarray binders of probe aCHRDL2, primary screen, biochemical, biotinylated probe, 635/667 nm fluorescence (AID 1100); conditions: higher = more signal
[14] = splicing luciferase reporter signal modulators, primary screen, spliceosome inhibition project, cell-based, HEK293, splice +/- reporter (AID 1101); conditions: luminescence, 24 h, higher = more signal, called active from +8 up or from −8 down;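 also: HEK293 cells carrying a splicing-competent luciferase reporter gene; test concentration not given here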
[15] = target: Fibroblast growth factor 10 (Homo sapiens) (UniProt O15520); test: FGF10 binders on small-molecule microarrays, primary screen, biochemical, small-molecule microarray, 635 nm fluorescence (AID 1102); conditions: FGF10 binding, fluorescence 635 nm, higher = more signal
[16] = tested on: glycogen synthase kinase-3 (GSK3A per assay name; protocol says GSK3B); test: GSK3 binders on small-molecule microarrays, primary screen, biochemical, small-molecule microarray, 635 nm fluorescence, GSK3A (AID 1103); conditions: small-molecule microarray binding, fluorescence 635 nm; higher = more signal; also: the record names both GSK3A and GSK3B
[17] = target: Epidermal growth factor receptor (Homo sapiens) (UniProt P00533); test: EGFR binders on small-molecule microarrays, primary screen, biochemical, small-molecule microarray, 635 nm fluorescence (AID 1104); conditions: EGFR binding, higher = more signal;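 also: score merges 667 nm emission intensity with spot signal to noise over triplicate slides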
[18] = target: Follistatin-related protein 3 (Homo sapiens) (UniProt O95633); test: FSTL3 binders on small-molecule microarrays, primary screen, biochemical, small-molecule microarray, 635 nm fluorescence (AID 1105); conditions: FSTL3 binding, higher = more signal;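 also: score merges emission near 667 nm and signal to noise per printed spot across three slides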
[19] = target: Dickkopf-related protein 1 (Homo sapiens) (UniProt O94907); test: DKK1 binders on small-molecule microarrays, primary screen, biochemical, small-molecule microarray, 635 nm fluorescence scan (AID 1106); conditions: DKK1 binding, higher = more signal;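 also: score merges emission near 667 nm with signal to noise over three replicate slides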
[20] = tested on: Inhibin beta A chain (activin A); test: INHBA (activin A) binders on microarrays, primary screen, biochemical, small-molecule microarray, 635 nm fluorescence scan (AID 1107); conditions: small-molecule microarray binding, higher = more signal;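 also: mouse activin A protein probed at 4.33 µg/mL on printed slides; score merges bound-protein fluorescence near 667 nm with spot signal-to-noise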

Sequence of Follistatin-related protein 3 (Homo sapiens) (O95633 whole entry, looked up): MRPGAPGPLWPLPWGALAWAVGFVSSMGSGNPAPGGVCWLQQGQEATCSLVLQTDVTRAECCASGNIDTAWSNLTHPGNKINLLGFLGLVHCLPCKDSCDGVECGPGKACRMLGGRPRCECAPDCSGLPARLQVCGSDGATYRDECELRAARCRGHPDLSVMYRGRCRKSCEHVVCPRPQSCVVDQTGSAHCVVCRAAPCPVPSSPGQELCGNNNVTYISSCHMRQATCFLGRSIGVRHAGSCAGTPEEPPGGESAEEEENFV
Sequence of Neurogenic locus notch homolog protein 3 (Homo sapiens) (Q9UM47 whole entry, looked up): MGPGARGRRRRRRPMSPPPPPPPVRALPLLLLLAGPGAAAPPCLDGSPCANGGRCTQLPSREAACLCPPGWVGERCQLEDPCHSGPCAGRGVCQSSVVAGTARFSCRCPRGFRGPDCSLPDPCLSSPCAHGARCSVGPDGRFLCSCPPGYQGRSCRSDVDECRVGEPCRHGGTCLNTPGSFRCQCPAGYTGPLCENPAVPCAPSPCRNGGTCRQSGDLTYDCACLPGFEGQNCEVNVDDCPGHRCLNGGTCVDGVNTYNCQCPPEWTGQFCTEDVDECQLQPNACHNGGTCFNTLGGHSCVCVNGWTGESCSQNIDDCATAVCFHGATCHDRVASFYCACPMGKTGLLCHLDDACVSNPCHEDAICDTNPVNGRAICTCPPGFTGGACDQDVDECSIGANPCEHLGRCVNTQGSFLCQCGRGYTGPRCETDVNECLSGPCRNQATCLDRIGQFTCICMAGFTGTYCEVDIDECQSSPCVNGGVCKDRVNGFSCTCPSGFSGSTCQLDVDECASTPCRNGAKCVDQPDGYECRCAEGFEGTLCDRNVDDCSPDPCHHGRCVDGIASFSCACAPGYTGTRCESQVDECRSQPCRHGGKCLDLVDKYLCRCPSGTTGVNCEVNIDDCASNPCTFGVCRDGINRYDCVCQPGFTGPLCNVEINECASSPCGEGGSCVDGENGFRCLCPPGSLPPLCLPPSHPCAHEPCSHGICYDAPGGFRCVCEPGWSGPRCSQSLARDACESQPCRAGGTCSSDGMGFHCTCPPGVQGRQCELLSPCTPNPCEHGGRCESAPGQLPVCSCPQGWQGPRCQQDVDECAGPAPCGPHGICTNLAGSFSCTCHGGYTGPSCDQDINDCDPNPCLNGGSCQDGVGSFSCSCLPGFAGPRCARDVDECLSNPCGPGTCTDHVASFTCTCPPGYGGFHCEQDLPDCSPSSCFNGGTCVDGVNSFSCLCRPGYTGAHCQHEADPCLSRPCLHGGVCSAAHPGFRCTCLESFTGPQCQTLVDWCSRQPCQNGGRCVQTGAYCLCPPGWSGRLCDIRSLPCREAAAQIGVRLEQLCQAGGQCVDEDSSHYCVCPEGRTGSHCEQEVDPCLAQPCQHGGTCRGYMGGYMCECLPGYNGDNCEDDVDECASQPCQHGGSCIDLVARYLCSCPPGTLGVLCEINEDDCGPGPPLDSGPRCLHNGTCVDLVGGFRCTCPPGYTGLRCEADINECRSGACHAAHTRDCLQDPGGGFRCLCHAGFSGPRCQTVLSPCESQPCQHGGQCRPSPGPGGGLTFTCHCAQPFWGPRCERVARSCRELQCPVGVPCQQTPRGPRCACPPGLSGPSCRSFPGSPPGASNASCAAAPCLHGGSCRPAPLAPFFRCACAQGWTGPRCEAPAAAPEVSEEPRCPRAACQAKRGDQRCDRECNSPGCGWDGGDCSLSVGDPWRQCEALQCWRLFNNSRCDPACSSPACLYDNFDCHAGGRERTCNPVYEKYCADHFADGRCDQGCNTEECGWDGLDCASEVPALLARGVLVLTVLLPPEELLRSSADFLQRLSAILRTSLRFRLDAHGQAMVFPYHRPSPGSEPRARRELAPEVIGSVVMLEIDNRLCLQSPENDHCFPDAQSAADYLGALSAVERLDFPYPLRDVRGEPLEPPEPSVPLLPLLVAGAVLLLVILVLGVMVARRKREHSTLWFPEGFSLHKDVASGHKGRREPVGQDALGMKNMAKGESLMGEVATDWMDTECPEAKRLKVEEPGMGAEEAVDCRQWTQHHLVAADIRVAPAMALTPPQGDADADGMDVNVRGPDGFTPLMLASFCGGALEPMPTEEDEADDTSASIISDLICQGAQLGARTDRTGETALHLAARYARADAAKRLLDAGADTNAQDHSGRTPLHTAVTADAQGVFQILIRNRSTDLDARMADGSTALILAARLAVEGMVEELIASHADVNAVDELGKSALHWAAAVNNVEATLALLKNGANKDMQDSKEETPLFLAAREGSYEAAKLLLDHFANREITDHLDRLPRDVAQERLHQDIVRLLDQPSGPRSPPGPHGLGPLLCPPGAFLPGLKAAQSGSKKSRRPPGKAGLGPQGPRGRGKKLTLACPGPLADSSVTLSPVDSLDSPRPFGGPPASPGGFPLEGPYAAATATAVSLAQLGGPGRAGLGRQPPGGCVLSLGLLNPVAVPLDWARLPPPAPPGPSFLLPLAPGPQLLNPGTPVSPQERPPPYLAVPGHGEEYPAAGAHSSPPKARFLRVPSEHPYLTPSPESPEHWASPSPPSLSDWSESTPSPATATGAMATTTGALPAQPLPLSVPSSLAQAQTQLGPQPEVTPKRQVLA
Sequence of Torsin-1A-interacting protein 2 (Homo sapiens) (Q8NFQ8 whole entry, looked up): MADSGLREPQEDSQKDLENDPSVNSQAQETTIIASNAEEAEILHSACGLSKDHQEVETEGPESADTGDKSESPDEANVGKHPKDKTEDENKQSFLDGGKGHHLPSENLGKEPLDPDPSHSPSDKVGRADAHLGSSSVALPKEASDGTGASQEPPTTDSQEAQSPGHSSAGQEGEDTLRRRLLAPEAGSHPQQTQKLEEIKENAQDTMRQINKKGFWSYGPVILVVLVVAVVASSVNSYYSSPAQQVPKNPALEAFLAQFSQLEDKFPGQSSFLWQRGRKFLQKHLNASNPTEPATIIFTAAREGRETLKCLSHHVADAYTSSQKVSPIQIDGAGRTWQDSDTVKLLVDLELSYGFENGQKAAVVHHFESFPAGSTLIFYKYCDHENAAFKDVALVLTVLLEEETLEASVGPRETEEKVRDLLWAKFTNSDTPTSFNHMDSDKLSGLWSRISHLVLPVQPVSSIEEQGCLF
Sequence of Dickkopf-related protein 1 (Homo sapiens) (O94907 whole entry, looked up): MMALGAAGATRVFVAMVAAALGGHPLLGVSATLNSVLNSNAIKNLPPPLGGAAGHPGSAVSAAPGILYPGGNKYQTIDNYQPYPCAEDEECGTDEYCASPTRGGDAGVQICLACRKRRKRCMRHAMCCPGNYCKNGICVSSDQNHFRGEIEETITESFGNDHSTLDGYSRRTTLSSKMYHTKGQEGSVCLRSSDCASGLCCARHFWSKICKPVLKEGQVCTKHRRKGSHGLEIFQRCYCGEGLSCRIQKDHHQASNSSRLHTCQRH
Sequence of Epidermal growth factor receptor (Homo sapiens) (P00533 whole entry, looked up): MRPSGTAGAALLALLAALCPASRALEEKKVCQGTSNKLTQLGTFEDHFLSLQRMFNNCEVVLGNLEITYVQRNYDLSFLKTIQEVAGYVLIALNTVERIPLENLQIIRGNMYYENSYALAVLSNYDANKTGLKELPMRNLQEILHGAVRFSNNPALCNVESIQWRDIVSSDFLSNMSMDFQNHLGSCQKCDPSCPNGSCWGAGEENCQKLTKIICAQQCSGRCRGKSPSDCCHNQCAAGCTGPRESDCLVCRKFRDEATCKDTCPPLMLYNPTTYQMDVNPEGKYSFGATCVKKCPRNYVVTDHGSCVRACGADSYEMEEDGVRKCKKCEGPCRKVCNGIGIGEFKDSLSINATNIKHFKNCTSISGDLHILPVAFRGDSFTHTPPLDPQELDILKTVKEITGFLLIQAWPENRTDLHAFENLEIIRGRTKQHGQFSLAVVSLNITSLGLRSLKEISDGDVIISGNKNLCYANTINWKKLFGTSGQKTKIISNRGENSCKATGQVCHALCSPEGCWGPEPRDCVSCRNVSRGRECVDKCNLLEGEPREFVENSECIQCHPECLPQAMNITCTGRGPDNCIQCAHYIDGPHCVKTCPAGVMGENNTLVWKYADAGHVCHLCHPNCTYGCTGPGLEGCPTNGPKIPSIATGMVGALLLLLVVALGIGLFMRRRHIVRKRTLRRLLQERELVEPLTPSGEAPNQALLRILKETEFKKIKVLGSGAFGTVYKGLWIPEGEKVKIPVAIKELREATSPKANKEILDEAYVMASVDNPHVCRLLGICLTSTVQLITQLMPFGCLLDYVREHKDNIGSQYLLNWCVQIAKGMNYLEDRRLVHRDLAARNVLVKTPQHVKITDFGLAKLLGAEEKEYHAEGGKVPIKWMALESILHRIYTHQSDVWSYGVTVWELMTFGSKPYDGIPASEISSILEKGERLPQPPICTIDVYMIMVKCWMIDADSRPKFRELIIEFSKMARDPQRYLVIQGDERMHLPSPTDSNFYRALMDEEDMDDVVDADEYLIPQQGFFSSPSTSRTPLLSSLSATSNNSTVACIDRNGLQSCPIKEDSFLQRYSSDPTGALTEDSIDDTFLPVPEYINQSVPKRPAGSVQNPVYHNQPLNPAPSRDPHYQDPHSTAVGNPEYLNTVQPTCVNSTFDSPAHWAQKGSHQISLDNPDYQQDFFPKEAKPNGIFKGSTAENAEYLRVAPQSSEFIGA
Sequence of Fibroblast growth factor 10 (Homo sapiens) (O15520 whole entry, looked up): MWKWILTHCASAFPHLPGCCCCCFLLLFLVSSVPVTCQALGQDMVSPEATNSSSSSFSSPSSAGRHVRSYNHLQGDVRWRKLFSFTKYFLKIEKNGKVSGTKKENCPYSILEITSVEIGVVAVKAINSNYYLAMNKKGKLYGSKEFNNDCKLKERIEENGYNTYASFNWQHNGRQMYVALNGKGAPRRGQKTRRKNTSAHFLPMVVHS

Row | Compound | composite z-score [1] | z-score [2] | z-score [3] | z-score [4] | composite z-score [5] | z-score [6] | composite z-score [7] | composite z-score [8] | composite z-score [9] | composite z-score [10] | composite z-score [11] | composite z-score [12] | composite z-score [13] | z-score [14] | composite z-score [15] | composite z-score [16] | composite z-score [17] | composite z-score [18] | composite z-score [19] | composite z-score [20]
1 | Cc1cc(C)cc(N2C(=O)CS(=O)(=O)C2c2cccc([N+](=O)[O-])c2)c1 (stereo not given) | 1.13 | -0.703 (inactive) | -1.22 (inactive) | -0.522 (inactive) | 2.13 | -0.268 (inactive) | 0.788 | 0.0104 | 0.726 | 0.477 | 0.195 | 0.734 | 0.788 | -0.352 (inactive) | 0.612 | 0.124 | 0.518 | 0.366 | 0.122 | 0.826
2 | CC(C)N1CC=CC23O[C@@H]4C=CCOC(=O)[C@@H]4[C@H]2C(=O)N(CCO)[C@@H]3C1=O (stereo not given in full) | 0.53 | 1.14 (inactive) | 0.24 (inactive) | -0.938 (inactive) | 3.37 | 0.73 (inactive) | -0.328 | -0.431 | 0.173 | -0.287 | 1.58 | -0.256 | 0.651 | -0.262 (inactive) | -1.61 | -0.897 | -0.859 | -0.447 | -1.61 | -0.223
3 | C=C(CCCC)/C(=C/C[C@H](OC(C)=O)c1ccc(CO)o1)c1cnc2ccccc2c1 | 1.43 | -0.237 (inactive) | -0.923 (inactive) | 1.37 (inactive) | 1.46 | 0.111 (inactive) | -0.0998 | 1.12 | 1.07 | 0.0324 | 1.11 | -0.179 | -0.531 | -0.276 (inactive) | 1.35 | 1.21 | 0.497 | 1.49 | 0.601 | 1.69
4 | Cc1ccc(S[C@]2(C(=O)NC3CC3)CC(=O)N(C3CCCCC3)[C@@H]2c2ccc(CO)cc2I)cc1 | 1.53 | 0.0615 (inactive) | 0.532 (inactive) | 1.38 (inactive) | 2.6 | 1.26 (inactive) | -0.138 | 0.659 | 1.06 | -0.0703 | 1.19 | 0.198 | 0.259 | -0.575 (inactive) | 0.796 | 0.52 | 0.396 | 1.18 | 0.0553 | 0.0315
5 | O=C1N(CCS(=O)(=O)c2ccccc2)c2ccccc2C[C@@]12COC(c1ccc(OCCCO)cc1)=N2 | 1.47 | 0.631 (inactive) | -1.07 (inactive) | 1.14 (inactive) | 2.9 | -0.405 (inactive) | 0.456 | 0.75 | 1.07 | 0.242 | 1.51 | 0.957 | 1.12 | -0.651 (inactive) | 0.805 | 1.32 | 0.432 | 1.32 | 0.763 | 1.18
6 | CCOC(=O)C1=CCC(C(C)(C)C)N(S(=O)(=O)c2ccc(C)cc2)C1 (stereo not given) | 1.54 | -0.792 (inactive) | -1.75 (inactive) | 1.66 (inactive) | 3.3 | -0.756 (inactive) | 0.0277 | 1.47 | 1.13 | 0.139 | 0.939 | 0.368 | 0.108 | -0.0514 (inactive) | 1.48 | 0.347 | 1.15 | 1.43 | 1.44 | 0.136
7 | Cc1c(NC(=O)CC#N)c(=O)n(-c2ccccc2)n1C | 0.175 | -1.36 (inactive) | -0.263 (inactive) | -0.722 (inactive) | 1.16 | -0.325 (inactive) | -0.225 | 0.407 | 0.66 | -0.0856 | 0.345 | -0.274 | -0.47 | 0.933 (inactive) | 0.118 | 0.526 | 0.322 | 0.367 | 0.273 | -0.256
